Test results: PubChem BioAssay (NCI)
About 83,000 compounds went through this panel and 20% of them were active in at least one assay; those are over-represented in the sample as a whole.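 A percent growth of 40 corresponds to 60% growth inhibition; 0 means no net growth; -100 means all cells died. Active threshold: below 10.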 Unmarked numbers belong to inactive results. Calls of active or inactive are those of the source.

Columns and labels:
Test in all cases: NCI-60 one-dose screen, 48 h (100 = growth as untreated, 0 = no growth, -100 = all killed)
Details in all cases: 10 µM unless noted
HCT-15 colon = system: HCT-15 colon
HT29 colon = system: HT29 colon
SNB-19 CNS = system: SNB-19 CNS
U251 CNS = system: U251 CNS
PC-3 prostate = system: PC-3 prostate
SK-MEL-5 melanoma = system: SK-MEL-5 melanoma
UACC-62 melanoma = system: UACC-62 melanoma
LOX IMVI melanoma = system: LOX IMVI melanoma
SK-MEL-28 melanoma = system: SK-MEL-28 melanoma
SK-MEL-2 melanoma = system: SK-MEL-2 melanoma
EKVX NSCLC = system: EKVX NSCLC
SN12C renal = system: SN12C renal
UO-31 renal = system: UO-31 renal
TK-10 renal = system: TK-10 renal
ACHN renal = system: ACHN renal
CAKI-1 renal = system: CAKI-1 renal
A498 renal = system: A498 renal
CCRF-CEM leukemia = system: CCRF-CEM leukemia
MOLT-4 leukemia = system: MOLT-4 leukemia

Compound | growth (HCT-15 colon) | growth (HT29 colon) | growth (SNB-19 CNS) [%] | growth (U251 CNS) | growth (PC-3 prostate) | growth (SK-MEL-5 melanoma) | growth (UACC-62 melanoma) | growth (LOX IMVI melanoma) | growth (SK-MEL-28 melanoma) | growth (SK-MEL-2 melanoma) | growth (EKVX NSCLC) [%] | growth (SN12C renal) [%] | growth (UO-31 renal) [%] | growth (TK-10 renal) [%] | growth (ACHN renal) | growth (CAKI-1 renal) | growth (A498 renal) | growth (CCRF-CEM leukemia) | growth (MOLT-4 leukemia)
O=c1ccn(C2CC(O)C(O)C(CO)O2)c(=O)[nH]1 (stereo not given) | 117% | 113% | 110 | 125% | 89.5% | 137% | 105% | 109% | 109% | 145% | 110 | 92.5 | 85 | 121 | 116% | 97% | 118% | 7.45% (active) | 102%
CC(C)(C)n1cc(-c2ccnc(NCCCNS(=O)(=O)c3ccc(Cl)cc3)c2)c(-c2cccc(O)c2)n1 | -65.3% (active) | -49.3% (active) | 24.6 | -43.7% (active) | -0.444% (active) | -87.8% (active) | -2.46% (active) | -88.4% (active) | -67.1% (active) | -64% (active) | 20.5 | 18.1 | 11 | 43.7 | 8.91% (active) | 19.2% | -8.44% (active) | 8.5% (active) | -17.3% (active)
C=C1CCC2C(C)(CO)C(O)CCC2(C)C1C/C=C1/C(=O)OCC1O/C=C/c1ccccc1 (stereo not given) | 57.8% | 56.6% | 95.3 | 83.8% | 58.6% | 82.1% | 65.2% | 36.8% | 93.3% | 72.7% | 103 | 73.8 | 69.1 | 119 | 87.2% | 77.1% | 86.4% | 10.7% | 21.2%
Cc1cc(N)n(S(=O)(=O)c2oc(-c3ccccc3)nc2C#N)n1 | 61.8% | 90.4% | 93.1 | 86.7% | 100% | 100% | 90.8% | 68.2% | 106% | 89.7% | 84.7 | 83.9 | 80.6 | 99.1 | 5.25% (active) | -49.4% (active) | 128% | 7.83% (active) | 0.904% (active)
CCOC(=O)c1cn2c3c(cc(C)cc3c1=O)C(=O)/C(=C/c1ccccc1)C2 | 109% | 105% | 84.4 | 83.3% | 99% | 91.3% | 68.1% | 94.5% | 93.8% | 95.5% | 101 | 94.2 | 57.6 | 75 | 91.3% | 73.3% | 86.9% | 93.5% | 86.9%
Cc1ccc(S(=O)(=O)NCCNc2nccc(-c3c(-c4cccc(N)c4)nc4sccn34)n2)cc1 | 92.1% | 91.7% | 104 | 101% | 84.5% | 84.6% | 79.4% | 95% | 107% | 109% | 83.5 | 81 | 70.9 | 116 | 86.4% | 81.8% | 92.4% | 95.8% | 88%
COc1ccc(C2CC(c3ccc(OC)cc3OC)=NN2c2ccc(S(N)(=O)=O)cc2)cc1 (stereo not given) | 75% | 71.8% | 85.7 | 79.3% | 56% | 91.6% | 77.2% | 101% | 125% | 94.6% | 87.5 | 90.8 | 86.8 | 105 | 107% | – | 102% | 75.5% | 61.8%
CCOC(=O)c1cn2c3c(cccc3c1=O)C(=O)/C(=C/c1cccc(Cl)c1Cl)C2 | 117% | 99.9% | 94.9 | 94.6% | 90.8% | 91.2% | 67.9% | 99.7% | 106% | 87.7% | 99.3 | 94.2 | – | 100 | 106% | 91.6% | 99.1% | 99.2% | 102%
